Compound activity as filed in PubChem.
An excerpt weighted towards active compounds, which were near 18% of everything screened.
HepG2 viability: kills HepG2 cells in TGF-b inhibitor counter-screen; Potency, µM (doses to about 46.1 µM), for the others: at the top dose activity change, negative = cytotoxicity, most hits filed as cytotoxic; HepG2 CAGA-GFP viability, ATP luminescence, 18 h; 410,000 tested, 0.76% active; AID 588856; further: potency means the concentration at half of the fitted maximal effect
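HepG2 CAGA-GFP cells (1000/well, DMEM with 1% FBS) received compound, then TGF-beta at 500 pg/mL final, and were incubated 18 hours at 37 degrees C. Viability was read by CellTiter-Glo luminescence. Media-only wells were set as complete cell-killing and DMSO as no toxicity.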
TGFb inhibitor: blocks TGF-b signaling | HepG2 CAGA-GFP TGF-b/SMAD3 reporter, GFP fluorescence, 18 h; TGF-beta stimulated, 500 pg/mL final | Potency, µM (titrated, usually from 46.1 µM), for the others: top-dose activity, negative = inhibition, most hits filed as inhibitors | 410,000 tested, 1.2% active | AID 588855; further: potency means the concentration at half of the fitted maximal effect; on the % scale 0 is the no-effect control and ±100 the full control effect; nearly all actives have a fitted effect of over 65% in size
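Cell-based qHTS in HEPG2 carrying a CAGA-GFP Smad reporter; compounds added before 500 pg/mL final TGF-beta, 18 h incubation at 37 degrees C, GFP fluorescence quantified per cell by imaging cytometry.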
IL-1B inflam inh: blocks inflammasome-driven IL-1 beta release | THP-1 LPS/ATP IL-1B secretion, AlphaLISA, 16 h; hits give low values | activity change, % at 57.5 µM | 360,000 tested, 4.7% active | AID 743279; in the data active means activity change below about -50%; inconclusive means mostly about -30% to -49%; further: on the % scale 0 is the no-effect control and ±100 the full control effect
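Secreted IL-1B measured by AlphaLISA bead assay after 16 h compound exposure of THP-1 cells; compounds (final up to 57.5 uM) added 1 h before LPS (250 ng/mL) and ATP (1.25 mM) stimulation; lower signal means less secretion.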
TDP1 block: blocks human tyrosyl-DNA phosphodiesterase 1 | 350,000 tested, 0.28% active | Potency, µM (series often up to 130 µM), for the others: top-dose activity change, negative = inhibition, most hits filed as inhibitors | recombinant TDP1, AlphaScreen DNA substrate cleavage; further: potency means the concentration at half of the fitted maximal effect; on the % scale 0 is the no-effect control and ±100 the full control effect; nearly all actives have a fitted effect of over 40% in size
Target sequence (Q9NUW8 whole entry, looked up): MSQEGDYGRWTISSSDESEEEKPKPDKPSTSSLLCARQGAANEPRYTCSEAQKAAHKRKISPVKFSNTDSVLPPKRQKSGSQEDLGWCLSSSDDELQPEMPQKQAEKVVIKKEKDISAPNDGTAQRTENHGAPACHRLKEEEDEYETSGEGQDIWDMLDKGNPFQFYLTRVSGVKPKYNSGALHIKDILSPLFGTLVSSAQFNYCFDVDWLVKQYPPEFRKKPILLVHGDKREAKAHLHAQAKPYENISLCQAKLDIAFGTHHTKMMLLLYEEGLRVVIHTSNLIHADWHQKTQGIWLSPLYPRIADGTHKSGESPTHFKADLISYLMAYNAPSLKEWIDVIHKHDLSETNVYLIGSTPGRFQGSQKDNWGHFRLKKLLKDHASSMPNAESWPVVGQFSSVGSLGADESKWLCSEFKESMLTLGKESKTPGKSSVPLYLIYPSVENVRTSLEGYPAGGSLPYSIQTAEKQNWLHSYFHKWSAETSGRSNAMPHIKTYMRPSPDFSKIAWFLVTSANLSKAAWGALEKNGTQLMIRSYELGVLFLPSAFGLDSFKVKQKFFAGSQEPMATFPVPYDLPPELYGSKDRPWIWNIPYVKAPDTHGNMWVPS
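Recombinant human Tdp1 (E. coli-expressed, 1 nM final) preincubated with compounds 15 min at room temperature, then 5'-biotin/3'-phosphotyrosine-FITC DNA substrate (15 nM final) added for 5 min. AlphaScreen beads (10 ug/ml final) added 10 min; cleavage lowers signal.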
TDP1 cell CPT: growth inhibition of DT40 Tdp1-/-;hTDP1 cells with camptothecin (screen for TDP1 inhibitors); 420,000 tested, 12% active; AID 686979; Potency, µM (titrated, usually from 46.2 µM), for the others: at the highest dose activity change, negative = growth inhibition, actives largely listed as inhibitors; chicken DT40 Tdp1-/-;hTDP1 cells + 20 nM CPT, ATP luminescence, 48 h; further: potency means the concentration at half of the fitted maximal effect; on the % scale 0 is the no-effect control and ±100 the full control effect; nearly all actives have a fitted effect of over 55% in size
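Cell growth measured by CellTiter-Glo luminescence after a minimum 48 h, 37 C compound exposure with 20 nM CPT in Tdp1-knockout DT40 cells stably expressing hTDP1, seeded 400/well; qHTS titration format.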
DT40 TDP1 no CPT: qHTS for Inhibitors of human tyrosyl-DNA phosphodiesterase 1 (TDP1): qHTS in cells in absence of CPT. DT40 Tdp1-/- hTDP1 cells, no CPT, ATP luminescence, 48 h. Potency, µM (highest dose often 46.2 µM), inactives show at the highest dose activity change, negative = growth inhibition, hits mostly inhibitors. 420,000 tested, 15% active. AID 686978, 2013; further: potency means the concentration at half of the fitted maximal effect; on the % scale 0 is the no-effect control and ±100 the full control effect; nearly all actives have a fitted effect of over 55% in size
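Seeded 400 DT40-hTDP1 cells/well (vehicle DMSO, no 20 nM CPT); pinned compounds; ≥48 hr at 37 °C; CellTiter-Glo luminescence as viability measure.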
* hit, by the source's call; ? = inconclusive; nt = no result given; [ ] = dose if it differs, or a comment. Unless noted, the call rests on the fitted dose curve; in most records, active means well fitted curve in the direction sought with a large enough effect; inconclusive means small, poorly fitted or top-dose-only effect, or another doubt; inactive means no such curve, though single readings can be large; an effect the other way counts as inactive or inconclusive.

SMILES	HepG2 viability	TGFb inhibitor	IL-1B inflam inh	TDP1 block	TDP1 cell CPT	DT40 TDP1 no CPT
COC(=O)c1ccccc1NC(=O)Cn1cnc2c(cnn2-c2ccc(C)c(C)c2)c1=O	-22.6%	6.3%	2.5	nt	-16.7%	-21.1%
CC[C@@]12C(=O)N(c3cccc(Br)c3)C(=O)N1[C@H](c1ccc(Cl)cc1)[C@@H]1C(=O)N(C3CCCCC3)C(=O)[C@@H]12	-46.0%	-71.8%	?	nt	?	?
O=C(COc1ccccc1)Nc1sc2c(c1C(=O)Nc1ccccc1)CCCCC2	-5.6%	-0.3%	nt	nt	?	0.461µM*
COc1cc(C(=O)Sc2ccc(Cl)cc2)cc(OC)c1OC	-18.0%	?	?	-3.9%	13µM*	11.6µM*
COc1cc2c(cc1O)CCN(C(=O)c1ccco1)C2C (centres undefined)	-2.0%	31.7%	-6.3	5.6%	-28.8%	?
COc1ccc(CCNC(=O)C(=O)c2cn(CC(=O)N3CCCC3)c3ccccc23)cc1	0.5%	-3.5%	-8.5	nt	-12.7%	20.6µM*
FCc1nc2nc(Cl)c(Cl)nc2[nH]1	-3.3%	0.6%	19.0	nt	-14.6%	?
O=C(NCCCCc1ccccc1)Nc1cccc(F)c1	-31.9%	?	-98.7*	1.0%[56.1 µM]	?	23.1µM*
O=C1CC(c2ccccc2)Cc2[nH]c(=O)c(C(=O)O)cc21 (centres undefined)	-7.7%	-11.0%	nt	nt	5.4%	-16.4%
C=CCC[C@@H](Cc1ccc(F)cc1)C(=O)OC[C@@H](NC(=O)[C@H](CC=C)CC(=O)N(CCO)Cc1ccccc1)c1ccccc1	-12.5%	?	-60.2*	0.9%	?	?
CCOc1ccc(NS(=O)(=O)c2c(C)nc3sc(CC)nn3c2=O)cc1	-32.4%	?	14.7	5.0%	?	?
O=C(CN1CCN(Cc2cccc(Cl)c2)C1=O)NCc1cccs1	-24.5%	-25.2%	-20.2	2.5%	-5.0%	-19.3%
Cc1ccc(CNC(=O)c2cc3c(=O)n(Cc4ccco4)ccc3nc2C)cc1	-7.3%	?	nt	7.1%	?	?
O=C(NCCC1=CCCCC1)C1CC(=O)N(C2CCCCC2)C1 (centres undefined)	4.5%	2.82µM*	17.4	5.2%	-8.8%	-5.1%
Cc1onc(-c2ccccc2)c1C(=O)NC(=S)NNC(=O)c1ccc(O)cc1	-6.9%	?	61.3	8.0%	?	13µM*
CC(C)C[C@@H]1COc2cc(N3CCSCC3)ccc2S(=O)(=O)N1	nt	nt	-4.1	nt	-1.0%	-11.5%
COc1ccc(C(=O)Nc2ccc3c(c2)CCCN3S(=O)(=O)c2ccc(C)cc2)c(OC)c1	7.8%	0.6%	nt	1.2%	5.8µM*	5.17µM*
CCCOc1ccc(C(=O)NC(=S)NNC(=O)c2c(-c3ccccc3)noc2C)cc1	-16.8%	?	73.8	12.3%	23.1µM*	?
